“And” between values parts separate entries of the source, which are not always exact repeats. Equal entries are not always repeated. Records with an inconclusive call do not appear. The source holds several records for some structures; these can differ, active in one and inactive in another. The source made the active and inactive calls. How the source made its calls: active means hit-call score of the fitted dose curve at least 0.9, where 1 is the maximum; inconclusive means response in the unintended direction; inactive means score below 0.9. Peptide text beside a SMILES is read from it.

Chain of Cellular tumor antigen p53 (Homo sapiens) (P04637 whole entry, looked up): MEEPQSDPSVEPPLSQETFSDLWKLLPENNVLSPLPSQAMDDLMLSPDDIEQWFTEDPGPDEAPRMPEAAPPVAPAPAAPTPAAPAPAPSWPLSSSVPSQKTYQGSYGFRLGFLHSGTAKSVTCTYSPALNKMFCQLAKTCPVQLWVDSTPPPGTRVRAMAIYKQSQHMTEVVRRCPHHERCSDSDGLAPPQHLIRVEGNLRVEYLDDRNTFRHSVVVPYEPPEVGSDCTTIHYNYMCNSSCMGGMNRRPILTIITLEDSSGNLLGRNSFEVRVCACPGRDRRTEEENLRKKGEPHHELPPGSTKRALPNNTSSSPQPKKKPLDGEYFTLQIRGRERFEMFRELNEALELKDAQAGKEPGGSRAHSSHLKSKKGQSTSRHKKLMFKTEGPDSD

Test system in the first assay: not listed separately
The experiment in a line: TOX21_p53_BLA_p2_viability: Viability Assessment in the Tox21 HCT-116 p53 Agonism Beta-lactamase Assay, Phase 2 (AID 2283591).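 Further: compound exposure lasted 16 h at 37 °C; actives lower the ATP signal meaning cytotoxicity.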 In a few lines:
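HCT116 p53-bla cells, 4000/well, dosed after 5 h plating (217-fold dilution of DMSO stocks) and incubated 16 h at 37C. Viability taken as cellular ATP by CellTiter-Glo luminescence after 30 min RT; signal loss marks cytotoxicity.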
Regarding `O=C(O)c1cc(O)c2ccccc2c1O`, the molecule was called inactive.
Still for that read-out and setting: the result for `O=C1CCCCCCCCCCCN1` reads “inactive”; that for `Fc1ccc(Br)cc1`, “inactive”.
Take `c1ccc(Nc2cccc3ccccc23)cc1`: the concentration at half-maximal activity (AC50) was 71.1 µM (active) and the call was inactive.
As to `Oc1c(Cl)cc(Cl)c(Cl)c1Cl`, the molecule was called inactive.
The same measure, in the same setting: the result for `CCCCC1C(=O)N(c2ccccc2)N(c2ccccc2)C1=O` reads “inactive”; that for `CC(C)=CCCC(C)=CC#N`, “inactive”; that for `COc1ccc(C(=O)c2ccccc2)c(O)c1`, “inactive”.
Still for that read-out and setting: then `O=C(O[C@@H]1Cc2c(O)cc(O)cc2O[C@@H]1c1cc(O)c(O)c(O)c1)c1cc(O)c(O)c(O)c1`, with “inactive”.
The same measure, in the same setting: then `c1ccc2c(c1)[nH]c1ccccc12`, with “inactive”.
`CCCCC(=O)O`: the call was inactive.
With `CC(C)OC(=O)c1ccccc1`, the molecule was classed as inactive.
Consider `C/C=C/C=C/CCCCCCCO`, for which the call was inactive.

Another assay addresses Cellular tumor antigen p53 (Homo sapiens) (UniProt P04637). The experiment in a line: TOX21_p53_BLA_p2_ratio: Tox21 HCT-116 p53 Agonism Beta-lactamase Assay, Ratio, Phase 2 (AID 2283592). In a few lines: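 An inducible beta-lactamase reporter in HCT116 cells signals p53 pathway activation. After 16 h chemical exposure at 37C, cells load CCF4-AM substrate for 2 h at room temperature; activity is the cleaved/uncleaved emission ratio relative to DMSO.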
In the case of `CCCCCCCOC(=O)c1ccc(O)cc1`, the AC50 is 58.9 µM (active) and 86.4 µM (active).
As to `N#CC1(N)CCCCC1`, the outcome was inactive.
For `O=C(O)/C=C/c1ccccc1`, the outcome was inactive.
On the same count and under the same terms, the result for `Oc1ccc(/C=C/c2cc(O)cc(O)c2)cc1` reads “inactive”; that for `CCN1CCCC1=O`, “inactive”; that for `CCCCCCCCCC(C)=O`, “inactive”.
The same measure, in the same setting: then `CC(C)(C)C1CCC(=O)CC1`, with “inactive”.
As to `N=C1C=CC(=C(c2ccc(N)cc2)c2ccc(N)cc2)C=C1`, the AC50 was 54.2 µM (active).
With `CC(C)(c1ccccc1)c1ccc(Nc2ccc(C(C)(C)c3ccccc3)cc2)cc1`, the result was inactive.
Still for that read-out and setting: the result for `CC(C)c1ccc(O)c(C(C)C)c1` reads “inactive”; that for `COC(=O)[C@H](Cc1ccccc1)NC(=O)[C@@H](N)CC(=O)O` (H-Asp-Phe-OMe), “inactive”.
On the same count and under the same terms, the result for `CCCCNS(=O)(=O)c1ccccc1` reads “inactive”.
The same measure, in the same setting: the result for `C=C(C)OC(C)=O` reads “inactive”; that for `O=C(Cl)c1ccc(C(=O)Cl)cc1`, “inactive”.
Take `CC(=O)CCC=C(C)C`: the outcome was inactive.
Still for that read-out and setting: the result for `CC(C)CC(=O)OCc1ccccc1` reads “inactive”; that for `O=C(O)c1ccc2c(c1)C(=O)OC2=O`, “inactive”.
The same measure, in the same setting: then `CC(CC(C)C)=NO`, with “inactive”.
On the same count and under the same terms, then `CC1OC(=O)C(C)OC1=O` (stereo unspecified), with “inactive”; and `O=C(Oc1ccccc1)c1ccccc1C(=O)Oc1ccccc1`, with “inactive”; and `CCCCCCCCCCCCCC(=O)OC(C)C`, with “inactive”.
`N#Cc1ccc(C2CCCc3cncn32)cc1` (stereo unspecified): the result was inactive.
Still for that read-out and setting: then `CC1=C(O)C(=O)C(C)O1` (stereo unspecified), with “inactive”.
The same measure, in the same setting: then `CC(C)c1cccc(C(C)C)c1N`, with “inactive”.
Take `O=C(Nc1ccccc1)c1cc(Cl)ccc1O`: the AC50 is 3.55 µM (active).
As to `CC(C)[N+](C)(CCOC(=O)C1c2ccccc2Oc2ccccc21)C(C)C`, the outcome was inactive.
Same read-out and setting: then `O=C(O)c1cc(O)c2ccccc2c1O`, with “inactive”.
On the same count and under the same terms, the result for `O=C1CCCCCCCCCCCN1` reads “inactive”; that for `Fc1ccc(Br)cc1`, “inactive”.
Turning to `c1ccc(Nc2cccc3ccccc23)cc1`, the AC50 was 77.1 µM (active) and 81.1 µM (active).
Still for that read-out and setting: then `Oc1c(Cl)cc(Cl)c(Cl)c1Cl`, with 34.4 µM (active) and 22.5 µM (active).
Turning to `CCCCC1C(=O)N(c2ccccc2)N(c2ccccc2)C1=O`, the outcome was inactive.
Consider `CC(C)=CCCC(C)=CC#N`, for which the outcome was inactive.
On the same count and under the same terms, then `COc1ccc(C(=O)c2ccccc2)c(O)c1`, with “inactive”; and `O=C(O[C@@H]1Cc2c(O)cc(O)cc2O[C@@H]1c1cc(O)c(O)c(O)c1)c1cc(O)c(O)c(O)c1`, with “inactive”; and `c1ccc2c(c1)[nH]c1ccccc12`, with “inactive”.
Still for that read-out and setting: then `CCCCC(=O)O`, with “inactive”.
On the same count and under the same terms, the result for `CC(C)OC(=O)c1ccccc1` reads “inactive”; that for `C/C=C/C=C/CCCCCCCO`, “inactive”.

Test system in another assay: not listed separately
Kind of assay: TOX21_p53_BLA_p3_viability: Viability Assessment in the Tox21 HCT-116 p53 Agonism Beta-lactamase Assay, Phase 3 (AID 2283593).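 Further: cells exposed to compound for 16 h before reading.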 In a few lines:
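HCT116 cells, 4000/well, dosed 5 h after plating by pin transfer (217-fold dilution from DMSO stock) and incubated 16 h at 37C, 5% CO2. Viability read as ATP luminescence with CellTiter-Glo after 30 min at room temperature.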
On to `CCCCCCCOC(=O)c1ccc(O)cc1`, for which the AC50 was 44.2 µM (active) and the call was inactive.
`N#CC1(N)CCCCC1`: the outcome was inactive.
On the same count and under the same terms, then `O=C(O)/C=C/c1ccccc1`, with “inactive”; and `Oc1ccc(/C=C/c2cc(O)cc(O)c2)cc1`, with “inactive”.
On the same count and under the same terms, then `CCN1CCCC1=O`, with “inactive”; and `CC(C)(C)C1CCC(=O)CC1`, with “inactive”.
On the same count and under the same terms, the result for `N=C1C=CC(=C(c2ccc(N)cc2)c2ccc(N)cc2)C=C1` reads “inactive”.
On to `CC(C)(c1ccccc1)c1ccc(Nc2ccc(C(C)(C)c3ccccc3)cc2)cc1`, for which the molecule was called inactive.
On the same count and under the same terms, the result for `CC(C)c1ccc(O)c(C(C)C)c1` reads “inactive”; that for `COC(=O)[C@H](Cc1ccccc1)NC(=O)[C@@H](N)CC(=O)O` (H-Asp-Phe-OMe), “inactive”; that for `CCCCNS(=O)(=O)c1ccccc1`, “inactive”.
Same read-out and setting: then `C=C(C)OC(C)=O`, with “inactive”; and `O=C(Cl)c1ccc(C(=O)Cl)cc1`, with “inactive”.
On the same count and under the same terms, the result for `COc1ccc(-c2coc3cc(O)cc(O)c3c2=O)cc1` reads “inactive”; that for `CC(=O)CCC=C(C)C`, “inactive”.
With `CC(C)CC(=O)OCc1ccccc1`, the molecule was called inactive.
The same measure, in the same setting: then `O=C(O)c1ccc2c(c1)C(=O)OC2=O`, with “inactive”; and `CC(CC(C)C)=NO`, with “inactive”; and `CC1OC(=O)C(C)OC1=O` (stereo unspecified), with “inactive”.
The same measure, in the same setting: the result for `O=C(Oc1ccccc1)c1ccccc1C(=O)Oc1ccccc1` reads “inactive”.
Still for that read-out and setting: the result for `CCCCCCCCCCCCCC(=O)OC(C)C` reads “inactive”; that for `CC(C)c1cccc(C(C)C)c1N`, “inactive”.
As for `O=C(Nc1ccccc1)c1cc(Cl)ccc1O`, the molecule was classed as inactive.
On the same count and under the same terms, then `CC(C)[N+](C)(CCOC(=O)C1c2ccccc2Oc2ccccc21)C(C)C`, with “inactive”.
Consider `O=C(O)c1cc(O)c2ccccc2c1O`, for which the call was inactive.
The same measure, in the same setting: then `O=C1CCCCCCCCCCCN1`, with “inactive”; and `Fc1ccc(Br)cc1`, with “inactive”.
On to `c1ccc(Nc2cccc3ccccc23)cc1`, for which the molecule was classed as inactive.
The same measure, in the same setting: then `Oc1c(Cl)cc(Cl)c(Cl)c1Cl`, with “inactive”; and `CCCCC1C(=O)N(c2ccccc2)N(c2ccccc2)C1=O`, with “inactive”; and `CC(C)=CCCC(C)=CC#N`, with “inactive”.
The same measure, in the same setting: then `COc1ccc(C(=O)c2ccccc2)c(O)c1`, with “inactive”; and `O=C(O[C@@H]1Cc2c(O)cc(O)cc2O[C@@H]1c1cc(O)c(O)c(O)c1)c1cc(O)c(O)c(O)c1`, with “inactive”; and `c1ccc2c(c1)[nH]c1ccccc12`, with “inactive”.
Same read-out and setting: the result for `CCCCC(=O)O` reads “inactive”.
Take `CC(C)OC(=O)c1ccccc1`: the outcome was inactive.
`C/C=C/C=C/CCCCCCCO`: the molecule was called inactive.
